Common to all, as to test: qHTS profiling for inhibitors of Plasmodium falciparum proliferation (AID 504749); further: nearly all actives have a fitted effect of over 60% in size
Holding throughout (conditions): P. falciparum in erythrocytes, SYBR Green DNA, 72 h; series mostly up to 28.7 µM
On the technique in general: qHTS replaces the single test concentration by a dilution series.

The test system of assay [1] is ATS95. In a few lines: (§1)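 Infected RBCs, 0.3% parasitemia/2.5% Hct final; cpd 72 h, 37 C, 5% CO2; lysis buffer with saponin/triton/SYBR Green I, o/n RT dark; FI 485/535; norm. to artemisinin (0.29 uM) and DMSO.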
Assay [2] relates to C2A. In a few lines:
as §1

For assay [3], the system named is CP185. In a few lines: as §1
For assay [4], the system named is CP191. In a few lines: as §1
In assay [5] the test system is CP194. In a few lines:
as §1

Assay [6] deals with CP201. In a few lines: as §1
Assay [7] concerns CP203. A digest of the protocol:
as §1

Assay [8] relates to CP211. In a few lines:
as §1

The subject of assay [9] is CP215. In a few lines: as §1
Assay [10] relates to CP217. A digest of the protocol:
as §1

In assay [11] the test system is CP237. In a few lines:
as §1

Assay [12] concerns CP238. In a few lines:
as §1

The subject of assay [13] is CP247. A digest of the protocol:
as §1

The test system of assay [14] is CP250. In a few lines:
as §1

The subject of assay [15] is CP252. A digest of the protocol: as §1
Assay [16] deals with CP256. In a few lines:
as §1

For assay [17], the system named is CP260. A digest of the protocol: as §1
Assay [18] has as its system CP262. In a few lines: as §1
For assay [19], the system named is CP265. In a few lines: as §1
For assay [20], the system named is CP192. A digest of the protocol: as §1

Inconclusive results are not listed. Calls of active or inactive are those of the source. The call rests on the fitted dose curve; in most records, active means well fitted inhibition curve with a large enough effect; inconclusive means small, poorly fitted or top-dose-only effect; inactive means flat fitted curve, though single readings scatter.
Potency means the concentration at half of the fitted maximal effect.

In the case of `CC[C@@H](CO)NC(=O)[C@@H]1C=C2c3cccc4[nH]cc(c34)C[C@H]2N(C)C1`, the Potency entry in assay [1], in [2], in assay [3], in [4], in [5] and in [6] was “inactive” throughout. Moreover, the Potency entry in assay [7], in assay [8], in [9], in [10], in assay [11] and in assay [12] was “inactive” throughout. For the same compound, the Potency entry in assay [13], in assay [14], in assay [15], in assay [16], in assay [17] and in assay [18] was “inactive” in each case. Also, the Potency result in assay [19] was “inactive”.

For the compound `NP(N)(=O)NC(=O)c1ccc(F)cc1`, the Potency entry in assay [1], in assay [2], in assay [4], in assay [20], in [5] and in [6] was “inactive” in each case. The Potency entry in [7], in assay [8], in assay [9], in assay [10], in assay [11] and in [12] was “inactive” in each case. Also, the Potency entry in [13], in assay [14], in assay [15], in [16], in assay [17] and in [18] was “inactive” throughout. The Potency entry in assay [19] is “inactive”.

For `CC(C)NCC(O)c1ccccc1Cl` (centres undefined), the Potency was 11.2 µM (active) in assay [1], 10 µM (active) in assay [10], 5.01 µM (active) in assay [11] and 11.2 µM (active) in assay [17]. Besides, the Potency result in assay [6] is “inactive”.

Turning to `Cc1cccc(C)c1NC1=NCCCS1`, the Potency entry in [2], in assay [4], in [20], in [13] and in assay [14] was “inactive” throughout. For the same compound, the Potency in [11] is 7.08 µM (active).

For the compound `C=C(C)[C@H]1Cc2c(ccc3c2O[C@@H]2COc4cc(OC)c(OC)cc4[C@@H]2C3=O)O1`, the Potency entry in assay [1], in assay [2], in assay [3], in [4], in [20] and in assay [6] was “inactive” in each case. Besides, the Potency entry in [7], in assay [8], in assay [9], in [10], in [11] and in [12] was “inactive” each time. The Potency result in [13], in assay [14], in assay [15], in assay [16], in assay [17] and in assay [19] was “inactive” each time.

Take `CC(CCc1ccccc1)NC(C)C(O)c1ccc(O)cc1` (centres undefined): the Potency result in [3], in assay [4], in assay [20], in [10], in assay [14] and in [15] was “inactive” each time. For the same compound, the Potency entry in assay [16] and in assay [18] was “inactive” each time. Besides, in assay [11], the Potency is 5.62 µM (active).

Take `Oc1ccc(Cl)cc1Cc1ccccc1`: the Potency entry in assay [2], in [3], in assay [6], in assay [8], in assay [12] and in [14] was “inactive” throughout. In addition, in [18], the Potency result is “inactive”. For the same compound, the Potency in assay [7] was 16.9 µM (active).

Take `O=c1[nH]c2ccccc2n1C1CCN(CCCC(c2ccc(F)cc2)c2ccc(F)cc2)CC1`: the Potency result in assay [1], in assay [2], in assay [3], in assay [20], in assay [6] and in assay [7] was “inactive” in each case. The Potency result in assay [10], in [12], in assay [13], in assay [14], in [15] and in assay [18] was “inactive” throughout. Further, in assay [19], the Potency entry was “inactive”. Further, the Potency was 13.5 µM (active) in assay [9], 7.94 µM (active) in assay [11] and 12.6 µM (active) in [17].

For `Cc1ccc(-c2nc3ccc(C)cn3c2CC(=O)N(C)C)cc1`, the Potency result in [1], in [2], in assay [3], in [20], in assay [5] and in [6] was “inactive” in each case. In addition, the Potency entry in [7], in assay [8], in assay [9], in assay [10], in assay [11] and in [12] was “inactive” each time. The Potency entry in [13], in assay [14], in [15], in [17], in assay [18] and in assay [19] was “inactive” each time.

Take `CN1C(=S)CN=C(c2ccccc2)c2cc(Cl)ccc21`: the Potency result in assay [1], in assay [2], in assay [3], in assay [4], in [5] and in assay [6] was “inactive” each time. In addition, the Potency entry in assay [7], in assay [8], in assay [9], in assay [10], in assay [11] and in assay [12] was “inactive” throughout. The Potency result in assay [14], in assay [15], in assay [16], in assay [17], in [18] and in [19] was “inactive” in each case.

For `Oc1cc(Cl)ccc1Oc1ccc(Cl)cc1Cl`, the Potency in assay [1] is 10 µM (active); in assay [4] it was 11.2 µM (active); in assay [20], 12 µM (active); in assay [5], 13.5 µM (active); in [7] it was 15.1 µM (active); in assay [9], 13.5 µM (active). Besides, the Potency was 7.94 µM (active) in assay [10]; 7.08 µM (active) in [11]; 10 µM (active) in [12]; 7.94 µM (active) in assay [15]; 11.2 µM (active) in assay [17].

Consider `CC(C)(N)Cc1ccc(Cl)cc1`, for which the Potency entry in assay [2], in assay [3], in assay [4], in [20], in assay [6] and in assay [8] was “inactive” in each case. For the same compound, the Potency result in assay [9], in assay [10], in [12], in assay [13], in assay [14] and in assay [15] was “inactive” each time. Further, the Potency result in assay [16], in assay [17] and in assay [18] was “inactive” throughout. Besides, the Potency in assay [11] was 8.91 µM (active).

For the compound `CCOC(=O)C1(c2ccccc2)CCN(CCC(C#N)(c2ccccc2)c2ccccc2)CC1`, the Potency in assay [1] is 3.55 µM (active); in assay [2], 3.55 µM (active); in assay [3], 3.16 µM (active); in assay [4], 3.16 µM (active); in assay [20], 4.78 µM (active); in assay [6], 4.26 µM (active). The Potency is 4.78 µM (active) in assay [7]; 4.26 µM (active) in [9]; 3.16 µM (active) in assay [10]; 3.98 µM (active) in assay [11]; 3.16 µM (active) in [12]; 4.47 µM (active) in assay [13]. For the same compound, the Potency in assay [14] was 3.55 µM (active); in assay [15], 3.55 µM (active); in assay [16], 1.58 µM (active); in assay [17] it was 3.55 µM (active); in assay [18], 5.36 µM (active); in [19] it was 2.51 µM (active).

For `FC(F)(F)c1cccc(C2=CCN(CCc3ccc4ccccc4c3)CC2)c1`, the Potency entry in [1], in assay [2], in assay [3], in [20], in [5] and in assay [6] was “inactive” each time. Also, the Potency entry in assay [7], in assay [8], in [9], in assay [10], in assay [11] and in assay [12] was “inactive” in each case. Also, the Potency result in assay [13], in [14], in [15], in assay [17], in assay [18] and in assay [19] was “inactive” each time.

In the case of `Clc1cccc(N2CCNCC2)c1`, the Potency result in assay [1], in assay [2], in assay [3], in assay [4], in assay [20] and in assay [6] was “inactive” throughout. Further, the Potency entry in assay [7], in assay [9], in assay [10], in [12], in assay [13] and in [14] was “inactive” throughout. The Potency entry in assay [15], in assay [16], in [17], in assay [18] and in assay [19] was “inactive” in each case.

`CC(=O)Nc1cc([As](=O)(O)O)ccc1O`: the Potency result in assay [1], in assay [2], in assay [3], in [4], in [20] and in assay [5] was “inactive” in each case. Besides, the Potency entry in [7], in assay [8], in assay [9], in assay [10], in assay [11] and in assay [12] was “inactive” each time. For the same compound, the Potency result in [13], in [14], in [15], in [16], in assay [17] and in assay [18] was “inactive” throughout. The Potency entry in [19] was “inactive”.

Consider `Cc1ccc(S(=O)(=O)N[C@@H](CCCCN)C(=O)CCl)cc1`, for which the Potency was 11.2 µM (active) in assay [2]; 8.91 µM (active) in assay [4]; 5.62 µM (active) in assay [13]; 7.94 µM (active) in assay [14]; 7.94 µM (active) in [16]. The Potency entry in [20], in [6], in assay [7], in assay [8] and in assay [9] was “inactive” in each case.

Turning to `CCN(C(C)=O)c1cccc(-c2ccnc3c(C#N)cnn23)c1`, the Potency result in assay [1], in [2], in [3], in [4], in assay [5] and in assay [6] was “inactive” throughout. Also, the Potency result in assay [7], in assay [8], in assay [9], in assay [10], in assay [11] and in [12] was “inactive” in each case. The Potency entry in assay [13], in assay [14], in [15], in assay [16], in assay [17] and in [18] was “inactive” throughout. Moreover, in assay [19], the Potency result was “inactive”.

For the origin of these results see PubChem BioAssay (NCATS).
